Bioassay records: PubChem, National Center for Advancing Translational Sciences (NCATS)
An excerpt weighted towards active compounds, which were near 19% of everything screened.
BCR signal inh = blocks chronic active B-cell receptor signaling; AID 493014; actives 0.05% (n = 340,000); Potency, µM (series often up to 46.1 µM), without a hit: at the top dose activity change, negative = inhibition, actives largely listed as inhibitors; ABC-DLBCL IkBa-CBG/CBR reporter, luminescence ratio, 4 h; active means well fitted inhibition curve with a large enough effect in the signal ratio, with a control signal flat, not every such curve was filed as active; inconclusive means small, poorly fitted or top-dose-only effect, or effect the other way, or a change in a side signal; the % refers to the signal ratio;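 further: potency means the concentration at half of the fitted maximal effect; plate controls were basal doxycycline-induced cells for no effect and cells given 10 µM MG132 for full effect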
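TMD8 ABC-DLBCL cells carrying doxycycline-inducible green luciferase fused to IkappaBalpha plus unfused red luciferase were exposed to compounds (up to 46 uM) for 4 hrs at 37C. Activity came from the overlap-corrected green/red luminescence ratio.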
SW480 rerep = DNA re-replication induction in SW480 cells; SW480 DNA re-replication, Hoechst DNA content imaging, 48 h; Potency, µM (highest dose often 46.1 µM), inactives show at the highest dose re-replication activation, most hits filed as activators; actives 1.8% (n = 340,000); AID 624297; further: potency means the concentration at half of the fitted maximal effect; % of control where 0% means no effect; nearly all actives have a fitted effect of over 55% in size
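DNA re-replication was detected as more nuclei of elevated Hoechst intensity after 48 hr exposure to compound (23 nL pinned per well of 250 cells).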
TDP1 cell CPT = growth inhibition of DT40 Tdp1-/-;hTDP1 cells with camptothecin (screen for TDP1 inhibitors). chicken DT40 Tdp1-/-;hTDP1 cells + 20 nM CPT, ATP luminescence, 48 h. Potency, µM (top dose mostly 46.2 µM), inactives show top-dose activity change, negative = growth inhibition, actives largely listed as inhibitors. actives 12% (n = 420,000). AID 686979; further: potency means the concentration at half of the fitted maximal effect; on the % scale 0 is the no-effect control and ±100 the full control effect; nearly all actives have a fitted effect of over 55% in size
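Cell growth measured by CellTiter-Glo luminescence after a minimum 48 h, 37 C compound exposure with 20 nM CPT in Tdp1-knockout DT40 cells stably expressing hTDP1, seeded 400/well; qHTS titration format.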
DT40 TDP1 no CPT = qHTS for Inhibitors of human tyrosyl-DNA phosphodiesterase 1 (TDP1): qHTS in cells in absence of CPT. DT40 Tdp1-/- hTDP1 cells, no CPT, ATP luminescence, 48 h. Potency, µM (series often up to 46.2 µM), without a hit: top-dose activity change, negative = growth inhibition, actives largely listed as inhibitors. actives 15% (n = 420,000); further: potency means the concentration at half of the fitted maximal effect; on the % scale 0 is the no-effect control and ±100 the full control effect; nearly all actives have a fitted effect of over 55% in size
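Chicken DT40 Tdp1-/- cells complemented with human TDP1, screened without camptothecin (DMSO vehicle only), 400 cells/well. Compounds pin-transferred, cells incubated at 37 °C for at least 48 hr. Growth read as ATP-dependent luminescence (CellTiter-Glo, 30 min at RT).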
MCF10A rerep = induces DNA re-replication in MCF 10a normal breast cells | Potency, µM (series often up to 46.1 µM), without a hit: top-dose activity, positive = re-replication, actives largely listed as activators | MCF 10A DNA re-replication, Hoechst nuclear intensity, 48 h | AID 624296 | actives 2.9% (n = 350,000); further: potency means the concentration at half of the fitted maximal effect; % of control where 0% means no effect; nearly all actives have a fitted effect of over 50% in size
IL-1B inflam inh = inflammasome signaling inhibition, IL-1 beta readout. actives 4.7% (n = 360,000). activity change, % at 57.5 µM. AID 743279. THP-1 LPS/ATP IL-1B secretion, AlphaLISA, 16 h; stronger effect = lower value; in the data active means activity change below about -50%; inconclusive means mostly about -30% to -49%; further: on the % scale 0 is the no-effect control and ±100 the full control effect
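Secreted IL-1B measured by AlphaLISA bead assay after 16 h compound exposure of THP-1 cells; compounds (final up to 57.5 uM) added 1 h before LPS (250 ng/mL) and ATP (1.25 mM) stimulation; lower signal means less secretion.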
* hit, by the source's call; ? = inconclusive; . = no result given; [ ] = remark or other dose. Unless noted, the call rests on the fitted dose curve; in most records, active means well fitted curve in the direction sought with a large enough effect; inconclusive means small, poorly fitted or top-dose-only effect, or another doubt; inactive means no such curve, though single readings can be large; an effect the other way counts as inactive or inconclusive.

SMILES	BCR signal inh	SW480 rerep	TDP1 cell CPT	DT40 TDP1 no CPT	MCF10A rerep	IL-1B inflam inh
NC(=O)CSc1oc(-c2cccs2)nc1S(=O)(=O)c1ccc(Br)cc1	.	.	-14%	?	.	.
COc1ccccc1CNC(=O)c1cc(-c2cccnc2)nc2ccccc12	0%	-1%	?	?	4%	15
O=C(Nc1nc2c(s1)COc1ccccc1-2)c1cccs1	?	0%	12µM*	23µM*	7%	15
CC(Oc1ccc(F)cc1)C(=O)Nc1cc(S(=O)(=O)N2CCCCC2)ccc1N1CCN(C)CC1 (centres undefined)	.	-3%	23µM*	?	14%	?
CCC(=O)N1CCc2cc(S(=O)(=O)NC(CC(C)C)C(=O)Nc3cccc(C)c3C)ccc21 (centres undefined)	.	.	-20%	-20%	.	.
CCOC(=O)c1cnc(-n2nc(C)cc2C)nc1Nc1ccccc1OC	1%	.	.	.	.	.
CN1CC[C@@]2(CCCN(C(=O)c3cccn3C)C2)C1	.	.	-17%	1%	.	.
COc1ccc(C(=O)NCC2(c3ccccc3)CCOCC2)cc1	?	-21%	-9%	-16%	0%	9
COc1ccc(CC(=O)Nc2sc3c(c2C(=O)Nc2ccc(C)cc2)CCCCC3)cc1	.	.	?	16µM*	.	.
CCn1c(CNc2ccc(F)cc2)nnc1SCCN1CCCCC1	1%	-15%	5%	-16%	19%	18
COC1=C(Nc2ccccc2)C(=O)c2ccccc2C1=O	-1%	?	12µM*	12µM*	23%	?
O=C(NCCCN1CCCC1=O)C1CCN(S(=O)(=O)c2ccccc2)CC1	3%	15%	0%	-5%	-2%	11
COc1cc(/C=N/Nc2nc3ccccc3s2)ccc1OC(=O)c1ccccc1F	?	?	6.5µM*	4.6µM*	21µM*	-71*
Cc1oc(-c2ccccc2Cl)nc1CS(=O)CC(=O)NCCc1ccccc1 (centres undefined)	0%	5%	-22%	-25%	3%	-10
CCc1ccc(/C=N/NC(=S)NCCc2ccccc2)cc1	?	-5%	?	16µM*	22%	13
CCN(CC)C(=O)c1[nH]cnc1C(=O)NC1CCN(C(=O)OC(C)(C)C)CC1	0%	-14%	-3%	-7%	24%	7
O=[N+]([O-])c1cc(C(F)(F)F)cc([N+](=O)[O-])c1NCCNC(=S)Nc1cccc(F)c1	?	1%	?	26µM*	-2%	-53*
COC(=O)c1cc2sccc2n1Cc1nc(-c2cccc(Br)c2)oc1C	.	.	-16%	-13%	.	.
COC(=O)[C@]12CCCCC=C1N(Cc1cccc3ccccc13)C(=O)[C@H](CC(=O)NCCC(C)C)C2	.	.	18µM*	15µM*	.	-16
COc1ccc(N2C(=O)CC(Sc3nc4c(cc3C#N)CCC4)C2=O)cc1 (centres undefined)	1%	-133%	2%	-20%	2%	-14
CC1S/C(=N/N=C/c2ccco2)N(Cc2ccccc2)C1=O (centres undefined)	10%	-3%	?	9.2µM*	6%	-7
COC(=O)CC1C(=O)NCCN1C(=O)CSc1nnnn1-c1ccc(Cl)cc1 (centres undefined)	?	-1%	1%	-18%	6%	?
Cc1nc2ccccc2n1Cc1ccc(Br)cc1	.	-2%	5.8µM*	6.5µM*	-2%	-63*
CC(=O)NCCNc1cc(-c2ccccc2CN(C)C)ncn1	.	.	1%	-4%	.	.
Cc1ccc(Nc2nc(N)nc(N)c2N=O)cc1Cl	.	.	10µM*	13µM*	.	.
SMILES	BCR signal inh	SW480 rerep	TDP1 cell CPT	DT40 TDP1 no CPT	MCF10A rerep	IL-1B inflam inh
CC(CSc1nc2ccccc2s1)Cn1c(N2CCCC2)nc2c1c(=O)[nH]c(=O)n2C (centres undefined)	?	0%	?	16µM*	15%	-19
Cc1cc(O)c(C(C)C)cc1NC(=O)Nc1cccc2ccccc12	?	-14%	-25%	?	18%	-66*
O=C(CSc1nnc2ccc3ccccc3n12)c1ccc(F)cc1	?	.	?	16µM*	.	.
COc1cc(Cl)c(C)cc1NC(=O)C1CCCN(c2ncnc3onc(-c4ccc(F)cc4)c23)C1 (centres undefined)	.	.	15µM*	8.2µM*	.	.
O=C(COc1ccc(Cl)cc1)Nc1ccc2[nH]ncc2c1	-3%	0%	?	21µM*	?	-10
Cc1nn(C)c(Oc2cccc(Cl)c2)c1C#N	-1%	1%	?	23µM*	-2%	-10
Cc1cccc(NC(=O)N2CCN(Cc3ccccc3)CC2)c1	-20%	-6%	4%	9%	5%	0
Oc1ccc(N2CCN(c3ccnc4cc(Cl)ccc34)CC2)cc1	1%	?	?	23µM*	?	-12
CSc1ccccc1NC(=O)Nc1ccccc1	?	-2%	-29%	-17%	-13%	6
Cc1ccc(NC(=O)C2(c3ccccc3)CCCC2)nc1	.	-5%	?	15µM*	9%	17
